# Assay results reported in PubChem BioAssay (NCI).
# The panel holds about 83,000 compounds, 20% with a hit somewhere; the sample as a whole holds those more often.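 96-well plates, one dose, 48 hours. Percent growth reported; active if below 10.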 Unmarked numbers belong to inactive results. Active and inactive are the calls of the source.
# Tests used:
# Assay in all cases: NCI-60 one-dose screen, 48 h (100 = growth as untreated, 0 = no growth, -100 = all killed)
# Details in all cases: 10 µM unless noted
# SR leukemia = test system: SR leukemia
# RPMI-8226 leukemia = test system: RPMI-8226 leukemia
# OVCAR-8 ovarian = test system: OVCAR-8 ovarian
# OVCAR-5 ovarian = test system: OVCAR-5 ovarian
# OVCAR-4 ovarian = test system: OVCAR-4 ovarian
# SK-OV-3 ovarian = test system: SK-OV-3 ovarian
# IGROV1 ovarian = test system: IGROV1 ovarian
# OVCAR-3 ovarian = test system: OVCAR-3 ovarian
# NCI/ADR-RES ovarian = test system: NCI/ADR-RES ovarian
# HS 578T breast = test system: HS 578T breast
Compound,growth (SR leukemia),growth (RPMI-8226 leukemia),growth (OVCAR-8 ovarian),growth (OVCAR-5 ovarian),growth (OVCAR-4 ovarian),growth (SK-OV-3 ovarian),growth (IGROV1 ovarian),growth (OVCAR-3 ovarian),growth (NCI/ADR-RES ovarian),growth (HS 578T breast)
COc1cc(NCCCN=C(N)NC(N)=NC(C)C)c2ncccc2c1,75.2%,52.5%,88.5%,57.6%,11.3%,93.7%,-12.8% (active),8.99% (active),98.8%,
Cc1cc(Nc2nc(-c3ccc(F)cc3)nc3ccccc23)n[nH]1,20.4%,94.8%,95%,70.3%,41%,21%,11.3%,,71%,25.1%
Cc1c(C(=O)NCc2ccccc2)[n+](=O)c2cc(F)ccc2n1[O-],70.6%,64.1%,116%,103%,98%,109%,-26.7% (active),,105%,148%
Cc1cc(C)c(S(=O)(=O)N2CCN(c3cc4c(cc3F)c(=O)c(C(=O)O)cn4C3CC3)CC2)c(C)c1,39.1%,22.4%,59.5%,42.2%,75.6%,81.6%,35.7%,91.3%,69.9%,
NC(CC(N)C(=O)O)C(=O)O (stereo unspecified),89.9%,98.6%,100%,97%,99.2%,111%,108%,107%,107%,
COc1ccc(/C=C/c2nc(N3CCOCC3)c3cc(F)c(F)cc3n2)cc1OC,16.2%,12.2%,32.9%,76%,30.6%,71.8%,53.4%,,22.8%,70.1%
O=C(CNC(=O)c1cccc2ccccc12)Nc1ccccc1Oc1ccccc1,13.1%,19.8%,13.4%,52.4%,36%,23.3%,32.1%,,10.3%,29.9%
CCCCCC(=O)OCc1ccccc1,85.4%,102%,102%,105%,110%,93.7%,96.7%,102%,100%,
Cc1cc(N/C=c2\sc3ncnn3c2=O)no1,74.8%,92.5%,101%,108%,106%,105%,94.4%,,99.1%,98.9%
Nc1c(C(=O)Nc2ccccc2)sc2nc3c(cc12)CCCCC3,17%,-29.6% (active),17.9%,43.8%,15.3%,17.1%,36.2%,,2.18% (active),14.5%
COc1ccc(NC(=S)/N=c2\oc3c(OC)cccc3cc2-c2cc3ccccc3[nH]2)cc1,103%,105%,54.8%,91.5%,56.4%,69.4%,63.1%,,56.7%,36.4%
NS(=O)(=O)c1ccc(CN2C(=O)c3cccc4cccc(c34)C2=O)cc1,104%,87.2%,91.9%,89.6%,119%,101%,105%,98.5%,98%,
CCOP(=O)(CCN1CCN(CCCCCOc2cc3c(cc2OC)C(=O)N2CCC[C@H]2C=N3)CC1)OCC,28.7%,-10.5% (active),83.4%,106%,87.8%,118%,-26% (active),,88.5%,84.5%
COc1cc(OC)c(C(=O)/C=C/c2cccc(C#N)c2)c(OC)c1,3.17% (active),1.52% (active),7.46% (active),40.1%,18.1%,0.849% (active),9.48% (active),,14.8%,17.6%
COC1=CC(c2ccc[nH]2)=N/C1=C\c1[nH]c(C)c(C(=O)CCCCC(=O)Oc2ccc3c(c2)CCC2C3CC[C@]3(C)[C@@H](O)CC[C@@H]23)c1C (stereo partly specified),23.2%,45%,70.8%,65.6%,48.6%,90%,70.7%,,82.4%,54.3%
COc1cc(Cn2c(SCC(=O)Nc3ccc(Cl)cc3)nc3ccccc3c2=O)cc(OC)c1OC,46.9%,28.6%,62.9%,82.2%,53.4%,68.2%,41.6%,,51.9%,7.73% (active)
CCCCCCCCCCCCCCCCC(Br)C(=O)O (stereo unspecified),105%,84.6%,103%,99.3%,97.8%,118%,125%,100%,110%,
O=[N+]([O-])c1c(S(=O)(=O)O)cc2cc(S(=O)(=O)O)ccc2c1[N+](=O)[O-],103%,109%,114%,97.2%,114%,122%,103%,,102%,98.7%
COc1ccc(/C=C2\Oc3cc(OCCN4CCCC4)ccc3C2=O)c(OC)c1,19.6%,33.9%,96.2%,90.3%,97.6%,110%,99.3%,,91.9%,98.5%

Compound,growth (SR leukemia),growth (RPMI-8226 leukemia),growth (OVCAR-8 ovarian),growth (OVCAR-5 ovarian),growth (OVCAR-4 ovarian),growth (SK-OV-3 ovarian),growth (IGROV1 ovarian),growth (OVCAR-3 ovarian),growth (NCI/ADR-RES ovarian),growth (HS 578T breast)
CC[C@]1(O)C[C@@H]2CN(Cc3c([nH]c4ccccc34)[C@@](C(=O)OC)(c3cc4c(cc3OC)N(C)[C@H]3[C@@](O)(C(=O)OC)[C@H](OC(C)=O)[C@]5(CC)[C@@H]6C[C@@H]6CN6CC[C@]43[C@@H]65)C2)C1,2.3% (active),48.8%,11.9%,51%,34.9%,15.2%,37.2%,,93.8%,16.8%
COc1cc2nc(N3CCC[C@@H](NC4=CC(=O)c5ccccc5C4=O)C3)nc(N)c2cc1OC,-11.3% (active),-44.1% (active),-41.2% (active),110%,81.5%,112%,-82.3% (active),-69.5% (active),99%,
O=C(OCCCCOC(=O)n1cnc2ccccc21)n1cnc2ccccc21,84.6%,102%,99.7%,103%,105%,98.9%,102%,,105%,90.2%
N#Cc1ncc(-c2ccc(F)c(F)c2F)c(NC2CCCCCC2)n1,69.5%,63.1%,86.1%,94.2%,81.1%,95.8%,83.8%,,83.8%,75.9%
COc1cc(Br)c(OC)cc1Br,111%,96.2%,105%,93%,102%,101%,79.5%,96.8%,95.3%,
Cc1ccc2nc(-c3c(CCCO)noc3N)[nH]c(=O)c2c1,71.8%,90.4%,106%,120%,97.4%,106%,4.96% (active),104%,123%,
COc1cc(CNC(=O)CSc2nc3ccccc3c(=O)n2Cc2cc(OC)c(OC)c(OC)c2)cc(OC)c1OC,123%,102%,96.4%,102%,103%,108%,97.9%,,103%,110%
CCCCC[C@@H]1Cc2cc(O)c(C(=O)O)c3c2[C@H](C[C@@]2(CCCO2)O3)O1,64.4%,98.7%,101%,104%,94.2%,113%,-4.39% (active),,96.1%,122%
CCOc1ccc(/C=C/C=N/NC(N)=S)cc1,70.4%,39.7%,100%,90.9%,73.2%,110%,53.5%,73.7%,82.6%,
O=C(CCCn1c(=O)c2sc3ccccc3c2n2nnc(-c3ccccc3)c12)NCCc1cnc[nH]1,84.2%,62.5%,-28.5% (active),-78.9% (active),-54.5% (active),75.3%,,-47.6% (active),36.1%,90.6%
COc1cc(Cn2c(SCCC(=O)Nc3ccc(F)cc3)nc3ccccc3c2=O)cc(OC)c1OC,56.7%,74.9%,84.1%,94.1%,85%,95%,77.8%,,83.5%,86.2%
COc1ccc(C2NC3=C(CCCC3)C(C#N)(C#N)C2(C#N)C#N)cc1 (stereo unspecified),1.12% (active),79.9%,104%,97.1%,98.1%,99.5%,,43%,101%,98%
COc1ccc(-c2nc3sccn3c2-c2ccnc(NCCCNS(=O)(=O)c3ccc(C)cc3)n2)cc1,33.1%,23.2%,25%,93.4%,42.9%,56.1%,33.9%,,20.8%,
N#Cc1c(NC(=O)c2ccc([N+](=O)[O-])o2)[n+]([O-])c2cc(F)c(F)cc2[n+]1[O-],77.3%,111%,68%,108%,102%,129%,,122%,102%,158%
COc1cc(CNC(=O)CCSc2nc3ccccc3c(=O)n2Cc2cc(OC)c(OC)c(OC)c2)cc(OC)c1OC,11.1%,39.2%,48.2%,68.3%,58.9%,27.3%,51.3%,,17.4%,57.4%
O=C1NCC(c2cc3ccccc3[nH]c2=O)Nc2ccccc21 (stereo unspecified),100%,106%,103%,91.2%,104%,89.9%,,111%,111%,99.4%
CCSc1nnc(Nc2ccc(C(C)C)cc2)s1,69.4%,72.2%,109%,87.1%,84%,104%,-7.13% (active),,87.6%,
COc1ccc(Cn2cc(COc3cc(/C=C/C(=O)c4cc(OC)c(OC)c(OC)c4)ccc3OC)nn2)cc1,5.65% (active),-2.32% (active),46.6%,81.3%,51%,72%,88.8%,,46.2%,83.3%
